Data published in the supplement of paper PMC6897291.

Key:
U-2932 [1] = test: growth inhibition by drug alone (1 - RLU/untreated control) (fraction); higher = stronger inhibition; conditions: 177Lu-lilotomab satetraxetan 0 ug/ml
In short: (§1)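 Compound doses on the pre-printed Selleck Cambridge Cancer Compound library plates were 10/100 nM for RIVA cells and 10/1,000 nM for U-2932 cells, seeded at 3,000 cells/well. Before seeding, cells were washed after 18 h with or without a radiolabelled anti-CD37 antibody conjugate (~600 MBq/mg; 0.5 µg/ml RIVA, 1 µg/ml U-2932). Growth inhibition was derived from RealTime-Glo luminescence relative to untreated no-drug control wells. Readings were taken daily starting on day 3, each after 1 h at 37°C, and each well's RLU was divided by the mean of 48 such wells per plate and subtracted from 1.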

RIVA [2] = test: as above; conditions: 177Lu-lilotomab satetraxetan 0 ug/ml
In short: as §1

U-2932 [3] = test: growth inhibition by drug plus 177Lu-lilotomab satetraxetan (1 - RLU/untreated control) (fraction); higher = stronger inhibition; conditions: 177Lu-lilotomab satetraxetan 1 ug/ml
In short: as §1

RIVA [4] = test: as above; conditions: 177Lu-lilotomab satetraxetan 0.5 ug/ml
In short: as §1

| Compound | growth inhibition by drug alone (U-2932 [1]; 10 nM, time (day): 3) | growth inhibition by drug alone (U-2932 [1]; 10 nM, time (day): 4) | growth inhibition by drug alone (U-2932 [1]; 10 nM, time (day): 5) | growth inhibition by drug alone (U-2932 [1]; 10 nM, time (day): 6) | growth inhibition by drug alone (U-2932 [1]; 1000 nM, time (day): 3) | growth inhibition by drug alone (U-2932 [1]; 1000 nM, time (day): 4) | growth inhibition by drug alone (U-2932 [1]; 1000 nM, time (day): 5) | growth inhibition by drug alone (U-2932 [1]; 1000 nM, time (day): 6) | growth inhibition by drug alone (RIVA [2]; 10 nM, time (day): 3) | growth inhibition by drug alone (RIVA [2]; 10 nM, time (day): 4) | growth inhibition by drug alone (RIVA [2]; 10 nM, time (day): 5) | growth inhibition by drug alone (RIVA [2]; 10 nM, time (day): 6) | growth inhibition by drug alone (RIVA [2]; 100 nM, time (day): 3) | growth inhibition by drug alone (RIVA [2]; 100 nM, time (day): 4) | growth inhibition by drug alone (RIVA [2]; 100 nM, time (day): 5) | growth inhibition by drug alone (RIVA [2]; 100 nM, time (day): 6) | growth inhibition by drug plus 177Lu-lilotomab satetraxetan (U-2932 [3]; 10 nM, time (day): 3) | growth inhibition by drug plus 177Lu-lilotomab satetraxetan (U-2932 [3]; 10 nM, time (day): 4) | growth inhibition by drug plus 177Lu-lilotomab satetraxetan (U-2932 [3]; 10 nM, time (day): 5) | growth inhibition by drug plus 177Lu-lilotomab satetraxetan (U-2932 [3]; 10 nM, time (day): 6) | growth inhibition by drug plus 177Lu-lilotomab satetraxetan (U-2932 [3]; 1000 nM, time (day): 3) | growth inhibition by drug plus 177Lu-lilotomab satetraxetan (U-2932 [3]; 1000 nM, time (day): 4) | growth inhibition by drug plus 177Lu-lilotomab satetraxetan (U-2932 [3]; 1000 nM, time (day): 5) | growth inhibition by drug plus 177Lu-lilotomab satetraxetan (U-2932 [3]; 1000 nM, time (day): 6) | growth inhibition by drug plus 177Lu-lilotomab satetraxetan (RIVA [4]; 10 nM, time (day): 3) | growth inhibition by drug plus 177Lu-lilotomab satetraxetan (RIVA [4]; 10 nM, time (day): 4) | growth inhibition by drug plus 177Lu-lilotomab satetraxetan (RIVA [4]; 10 nM, time (day): 5) | growth inhibition by drug plus 177Lu-lilotomab satetraxetan (RIVA [4]; 10 nM, time (day): 6) | growth inhibition by drug plus 177Lu-lilotomab satetraxetan (RIVA [4]; 100 nM, time (day): 3) | growth inhibition by drug plus 177Lu-lilotomab satetraxetan (RIVA [4]; 100 nM, time (day): 4) | growth inhibition by drug plus 177Lu-lilotomab satetraxetan (RIVA [4]; 100 nM, time (day): 5) | growth inhibition by drug plus 177Lu-lilotomab satetraxetan (RIVA [4]; 100 nM, time (day): 6) |
| --- | --- | --- | --- | --- | --- | --- | --- | --- | --- | --- | --- | --- | --- | --- | --- | --- | --- | --- | --- | --- | --- | --- | --- | --- | --- | --- | --- | --- | --- | --- | --- | --- |
| O=C(O)C(Cc1c[nH]c2ccccc12)N1C(=O)c2ccccc2C1=O (centres undefined) | 0.0147 | 0.0153 | -0.0484 | -0.236 | -0.0782 | -0.0484 | -0.0679 | -0.115 | -0.0918 | -0.166 | -0.249 | -0.485 | -0.231 | -0.283 | -0.253 | -0.339 | -0.0896 | -0.0477 | -0.032 | 0.0338 | -0.157 | -0.0639 | -0.0646 | -0.0481 | 0.311 | 0.457 | 0.475 | 0.497 | 0.275 | 0.394 | 0.397 | 0.381 |
| Cn1cnc(N)c2ncnc1-2 [3-Methyladenine] | 0.0713 | 0.0365 | 0.0189 | 0.0577 | 0.00855 | 0.0177 | -0.0282 | -0.00202 | 0.018 | -0.00798 | -0.0197 | -0.0603 | -0.346 | -0.249 | -0.276 | -0.338 | 0.0187 | 0.0789 | 0.12 | 0.165 | -0.00331 | 0.0603 | 0.0974 | 0.207 | 0.557 | 0.602 | 0.615 | 0.612 | 0.517 | 0.565 | 0.57 | 0.56 |
| CN(C)CCOc1ccc(-c2nc(-c3ccncc3)c(-c3ccc4c(c3)CC/C4=N\O)[nH]2)cc1 | -0.0248 | -0.0722 | -0.0892 | 0.0453 | 0.104 | 0.0148 | 0.0221 | 0.134 | -0.226 | -0.183 | -0.167 | -0.14 | -0.788 | -0.651 | -0.644 | -0.615 | -0.0652 | -0.0236 | 0.0668 | 0.196 | 0.124 | 0.0207 | 0.0638 | 0.259 | 0.358 | 0.494 | 0.536 | 0.556 | -0.0096 | 0.315 | 0.378 | 0.441 |
| O=c1[nH]cc(F)c(=O)[nH]1 [Adrucil (Fluorouracil)] | 0.0617 | 0.0194 | 0.0184 | -0.211 | 0.0564 | 0.0179 | 0.00587 | -0.153 | -0.0691 | -0.144 | -0.384 | -0.72 | -0.6 | -0.481 | -0.493 | -0.619 | -0.0549 | 0.00352 | 0.0517 | 0.0335 | 0.0514 | 0.0854 | 0.184 | 0.275 | 0.421 | 0.521 | 0.54 | 0.555 | 0.398 | 0.483 | 0.493 | 0.512 |
| Cc1[nH]c(/C=C2\C(=O)Nc3ccc(S(=O)(=O)Cc4c(Cl)cccc4Cl)cc32)c(C)c1C(=O)N1CCC[C@@H]1CN1CCCC1 | -0.0448 | -0.0348 | -0.136 | -0.363 | -0.15 | -0.0937 | -0.118 | -0.0292 | -0.0942 | -0.161 | -0.228 | -0.375 | -0.272 | -0.354 | -0.323 | -0.456 | -0.098 | -0.0543 | -0.04 | 0.0103 | -0.291 | -0.156 | -0.125 | -0.00631 | 0.279 | 0.438 | 0.464 | 0.487 | 0.246 | 0.384 | 0.381 | 0.376 |
| C[C@@H]1C[C@H]2[C@@H]3CCC4=CC(=O)C=C[C@]4(C)[C@@]3(F)[C@@H](O)C[C@]2(C)[C@@]1(O)C(=O)CO [Dexamethasone] | 0.345 | 0.301 | 0.236 | 0.236 | 0.466 | 0.472 | 0.362 | 0.306 | 0.0365 | 0.0468 | -0.018 | -0.23 | -0.0879 | -0.051 | -0.149 | -0.312 | 0.277 | 0.301 | 0.26 | 0.353 | 0.422 | 0.466 | 0.406 | 0.431 | 0.415 | 0.467 | 0.484 | 0.498 | 0.362 | 0.429 | 0.417 | 0.414 |
| N#CCNC(=O)c1ccc(-c2ccnc(Nc3ccc(N4CCOCC4)cc3)n2)cc1 | -0.0265 | -0.0512 | -0.0373 | 0.104 | -0.161 | -0.159 | -0.134 | 0.0156 | -0.164 | -0.233 | -0.267 | -0.364 | -0.378 | -0.377 | -0.416 | -0.56 | -0.0778 | -0.021 | 0.0189 | 0.13 | 0.143 | 0.174 | 0.206 | 0.384 | 0.481 | 0.53 | 0.555 | 0.562 | 0.347 | 0.434 | 0.447 | 0.446 |
